Test results published in the supplement of paper PMC3334620.
Whole data set: some 33,000 sequences, median “E-score (-0.5 to 0.5)” near -0.053, cut for the highest 2% near 0.37. Shown is part of a subset that was picked to be rich in the highest values.

target: Hap1 (UniProt P0CE41); experiment: PBM E-score (8-mer binding enrichment) (E-score (-0.5 to 0.5)); higher = stronger / more preferred TF binding; settings: protein concentration: 200 nM; construct: GST-DNA-binding domain
Protocol: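 Universal 'all 10-mer' protein binding microarrays (Agilent AMADID 015681) probed with GST-tagged S. cerevisiae TFs (full-length or DBD) made by in vitro transcription/translation (PURExpress), about 100-200 nM. Bound TF was detected with fluorescent anti-GST. Each ungapped 8-mer (which stands for itself and its reverse complement) is scored by the PBM enrichment score (E-score), a modified Wilcoxon-Mann-Whitney statistic from -0.5 to +0.5, computed with the Universal PBM Analysis Suite. Scale: above 0.35 generally sequence-specific binding.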

UniProt P0CE41, sequence (P0CE41 whole entry, the tested form may be a part): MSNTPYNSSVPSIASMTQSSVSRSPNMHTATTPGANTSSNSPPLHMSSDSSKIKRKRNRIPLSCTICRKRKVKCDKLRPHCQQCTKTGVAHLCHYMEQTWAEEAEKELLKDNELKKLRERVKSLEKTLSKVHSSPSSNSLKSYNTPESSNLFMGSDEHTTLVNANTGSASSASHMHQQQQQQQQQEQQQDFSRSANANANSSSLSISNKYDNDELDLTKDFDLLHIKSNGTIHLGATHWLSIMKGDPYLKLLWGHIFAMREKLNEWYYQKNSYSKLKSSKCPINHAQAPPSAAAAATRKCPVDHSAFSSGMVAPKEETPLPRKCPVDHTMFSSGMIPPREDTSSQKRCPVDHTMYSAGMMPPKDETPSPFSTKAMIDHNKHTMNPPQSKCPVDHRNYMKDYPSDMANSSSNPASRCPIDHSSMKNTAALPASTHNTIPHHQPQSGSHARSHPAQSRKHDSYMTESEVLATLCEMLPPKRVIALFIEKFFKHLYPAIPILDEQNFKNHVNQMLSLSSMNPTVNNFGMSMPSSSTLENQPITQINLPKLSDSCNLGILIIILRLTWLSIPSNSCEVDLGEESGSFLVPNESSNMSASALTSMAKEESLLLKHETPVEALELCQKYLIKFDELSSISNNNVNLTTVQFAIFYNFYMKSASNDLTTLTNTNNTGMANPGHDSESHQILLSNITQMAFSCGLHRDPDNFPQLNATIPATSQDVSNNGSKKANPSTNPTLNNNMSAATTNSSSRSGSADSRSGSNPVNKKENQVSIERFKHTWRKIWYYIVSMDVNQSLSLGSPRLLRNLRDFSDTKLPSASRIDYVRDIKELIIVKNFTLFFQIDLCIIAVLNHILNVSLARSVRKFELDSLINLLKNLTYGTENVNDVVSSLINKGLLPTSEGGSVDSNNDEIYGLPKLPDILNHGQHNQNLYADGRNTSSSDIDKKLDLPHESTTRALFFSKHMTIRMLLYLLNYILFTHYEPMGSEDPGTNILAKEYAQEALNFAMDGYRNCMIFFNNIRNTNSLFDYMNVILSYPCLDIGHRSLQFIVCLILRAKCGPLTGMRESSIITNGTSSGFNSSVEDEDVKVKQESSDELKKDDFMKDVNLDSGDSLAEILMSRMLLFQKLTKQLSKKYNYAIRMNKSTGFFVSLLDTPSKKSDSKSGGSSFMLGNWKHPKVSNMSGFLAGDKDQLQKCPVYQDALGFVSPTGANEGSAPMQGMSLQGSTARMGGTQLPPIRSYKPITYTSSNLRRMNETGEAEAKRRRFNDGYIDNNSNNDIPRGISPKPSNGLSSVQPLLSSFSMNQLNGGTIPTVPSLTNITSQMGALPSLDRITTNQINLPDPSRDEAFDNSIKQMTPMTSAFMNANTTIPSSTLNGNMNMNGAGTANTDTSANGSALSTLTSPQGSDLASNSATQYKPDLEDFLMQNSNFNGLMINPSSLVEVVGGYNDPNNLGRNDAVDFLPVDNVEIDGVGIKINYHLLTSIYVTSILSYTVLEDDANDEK

| Sequence | PBM E-score |
| --- | --- |
| ATGTTTCA | -0.21 |
| AGACGGCA | -0.0262 |
| CTTCGAGA | -0.234 |
| CGTGGTCC | -0.0363 |
| CCCGCCGA | 0.323 |
| GACCCGGA | 0.353 |
| TGCGGTAA | 0.042 |
| ACACTCAG | -0.208 |
| GTTATCGA | 0.165 |
| CAGGACAA | 0.0261 |
| CCCCGAAA | 0.348 |
| GCCCCGTA | 0.0466 |
| CCGTTGCC | 0.299 |
| GGTCCTAC | -0.0458 |
| AGCGGGAA | 0.207 |
| CCATCCGG | 0.254 |
| GAACCCGA | 0.23 |
| CCATGGCC | -0.0324 |
| ACATCCGC | 0.347 |
| CACTCCGA | 0.212 |
| CCGGGGAA | 0.372 |
| CGGAGGTC | 0.261 |

| Sequence | PBM E-score |
| --- | --- |
| TACGGAAA | 0.316 |
| ATCCCAAG | -0.0728 |
| ATCACCTG | -0.158 |
| AATCCTAT | 0.204 |
| AAGCCGAC | 0.298 |
| CTGATATC | 0.26 |
| CACGCCGA | 0.169 |
| ACCGAAAC | 0.323 |
| CTCCAATC | -0.121 |
| CAAGCCGA | 0.24 |
| GCCCCGGC | 0.25 |
| CCACCGGG | 0.34 |
| GGCGGAAA | 0.29 |
| AGTGAGTC | -0.18 |
| GCCAGAGA | -0.227 |
| AGATCCGG | 0.384 |
| AGGAGCTA | -0.192 |
| AGCTCCGA | 0.411 |
| GCGGATAA | 0.294 |
| CGATATCC | 0.375 |
| CATGCAGC | -0.164 |
| GACACGTA | -0.194 |

| Sequence | PBM E-score |
| --- | --- |
| TATCCTGA | -0.0806 |
| ATCACGGC | 0.134 |
| AACGGACC | 0.327 |
| TGGGACCA | -0.19 |
| GCCTGGAC | -0.0392 |
| CACCGGCG | 0.378 |
| CGCCGGAC | 0.409 |
| CCGTCCGC | 0.231 |
| ATTCCGCC | 0.295 |
| GTCCGAAC | 0.426 |
| CGCCGGAG | 0.399 |
| GGGGTTTA | 0.266 |
| AATCCTAC | -0.124 |
| TCGACCCA | -0.221 |
| ATCGGAGC | 0.396 |
| CGGCGATA | 0.472 |
| CGGACCCA | 0.346 |
| GAGACGCC | 0.0301 |
| TGGTTTAA | -0.161 |
| GGTCTGCA | 0.0455 |
| ATCCGGGG | 0.399 |
| GAGTGTCA | -0.145 |

| Sequence | PBM E-score |
| --- | --- |
| AAGAAACA | 0.00593 |
| GACCGAGA | 0.382 |
| CTCCGTAC | 0.196 |
| AGCGATAA | 0.284 |
| GGAAGCCA | -0.0815 |
| GGGGCATA | 0.0612 |
| AGGGGTTA | -0.0702 |
| ATCAGTAG | -0.276 |
| CTCCGAAC | 0.415 |
| AGGTATTA | 0.0089 |
| AATAGATA | -0.00886 |
| ATACTTCC | 0.162 |
| CCGATAAG | 0.431 |
| AGTTTCCC | -0.0919 |
| TCCCCGGA | 0.377 |
| ACCTCGGA | 0.384 |
| CGCGTAAA | 0.188 |
| GTCCGGAA | 0.416 |
| GCTACGCC | -0.0393 |
| AGCTTTGG | -0.135 |
